Records with an inconclusive call do not appear. Activity calls are given as the source filed them. Calls come from the whole dose curve; as a rule, active = well fitted curve in the direction sought with a large enough effect; inconclusive = small, poorly fitted or top-dose-only effect, or another doubt; inactive = no such curve, though single readings can be large; an effect the other way counts as inactive or inconclusive.

Drawing on PubChem BioAssay (NCATS), this text covers Potency for 29 compounds.

In experiment [1] the target is Voltage-gated inwardly rectifying potassium channel KCNH2 (Homo sapiens) (UniProt Q12809). Put plainly: qHTS Assay for Small Molecule Inhibitors of the Human hERG Channel Activity (AID 588834).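 Note: lower thallium flux fluorescence means stronger hERG block; nearly all actives have a fitted effect of over 50% in size.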 Note: potency is the fitted concentration of half-maximal effect. Particulars: U2OS BacMam hERG, FluxOR thallium flux fluorescence; series mostly up to 46.1 µM. The method, boiled down:
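U2OS cells transduced with hERG via BacMam (MOI ~100), plated 2000/well, loaded with FluxOR thallium dye, compound ~10 min, then stimulation buffer; fluorescence decrease read kinetically; AC50 from Hill fits.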

Experiment [2] deals with Glutaminase kidney isoform, mitochondrial (Homo sapiens) (UniProt O94925). Put plainly: qHTS for Inhibitors of Glutaminase (GLS): LOPAC Validation (AID 624146). Note: nearly all actives have a fitted effect of over 60% in size. Note: potency is the fitted concentration of half-maximal effect. Particulars: glutaminase enzyme activity inhibition; series mostly up to 46.1 µM. The method, boiled down:
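hKGA in 45 mM KH2PO4 pH 8.2, 0.02% Tween-20 with pin-transferred compounds; 1 mM L-glutamine (stock) plus glutamate oxidase/HRP/Amplex Red coupling added. Fluorescence read initially and after 30 min at RT.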
A general note: Quantitative high-throughput screening tests each substance at several concentrations.

Experiment [3] is described as follows: qHTS of Trypanosoma Brucei Inhibitors: LOPAC Validation (AID 624147). Conditions: purified enzyme assay, luminescence, 45 min; series mostly up to 57.5 µM. In outline: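 Readout: single end-point luminescence (Kinase-Glo Plus, 10 min). Reaction conditions were TbPYK/substrate plus 130 uM ADP, 45 min at RT, pH 7.2 TEA buffer. No-enzyme wells served as controls, and data were normalized before concentration-response fitting.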

Experiment [4] in a line: qHTS of Nrf2 Activators: LOPAC Validation (AID 624149). Particulars: Nrf2/ARE reporter cell assay; series mostly up to 46.1 µM. The method, boiled down: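 Luminescence read-out of ARE-luciferase activation: AREc32_Fluc cells treated with compounds for 24 hr at 37 deg C, then lysed with Steady-Glo for 30 min at room temperature before reading.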
Experiment [5] can be described thus: HTS Assay for Allosteric Antagonists of the Human D2 Dopamine Receptor: Hit Validation in HTRF (AID 624455). Note: potency is the fitted concentration of half-maximal effect.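 Note: stable D1 dopamine receptor cell line scored for blocking the D1 response.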 Particulars: Cells stably expressing D1 dopamine receptor, inhibition mode; series mostly up to 46.1 µM. In outline: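 First, antagonism was screened by calcium flux in a force-coupled, inducible Hek293 Trex D2 line challenged with EC80 dopamine. Hits then went into an HTRF assay in cells stably expressing D1, testing inhibition of the D1 response.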
Background: In TR-FRET formats the signal depends on donor and acceptor labels being close together.

Experiment [6] deals with Glucagon-like peptide 1 receptor (Homo sapiens) (UniProt P43220). Put plainly: qHTS of GLP-1 Receptor Agonists: LOPAC Validation (AID 624148).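 Note: luminescence from a luciferase reporter switched on by cAMP; higher luminescence signal means agonism.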 Conditions: GLP-1R agonist cell assay; series mostly up to 46.1 µM. The method, boiled down:
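Agonism scored as increased luciferase luminescence driven by cAMP in HEK293 clones carrying GLP-1R. Cells settled 12 hours, received compound for 4-6 hr at 37 deg C, 5% CO2, and were read after 12 min detection reagent at RT.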

Voltage-gated inwardly rectifying potassium channel KCNH2 (Homo sapiens), sequence (Q12809 whole entry, looked up): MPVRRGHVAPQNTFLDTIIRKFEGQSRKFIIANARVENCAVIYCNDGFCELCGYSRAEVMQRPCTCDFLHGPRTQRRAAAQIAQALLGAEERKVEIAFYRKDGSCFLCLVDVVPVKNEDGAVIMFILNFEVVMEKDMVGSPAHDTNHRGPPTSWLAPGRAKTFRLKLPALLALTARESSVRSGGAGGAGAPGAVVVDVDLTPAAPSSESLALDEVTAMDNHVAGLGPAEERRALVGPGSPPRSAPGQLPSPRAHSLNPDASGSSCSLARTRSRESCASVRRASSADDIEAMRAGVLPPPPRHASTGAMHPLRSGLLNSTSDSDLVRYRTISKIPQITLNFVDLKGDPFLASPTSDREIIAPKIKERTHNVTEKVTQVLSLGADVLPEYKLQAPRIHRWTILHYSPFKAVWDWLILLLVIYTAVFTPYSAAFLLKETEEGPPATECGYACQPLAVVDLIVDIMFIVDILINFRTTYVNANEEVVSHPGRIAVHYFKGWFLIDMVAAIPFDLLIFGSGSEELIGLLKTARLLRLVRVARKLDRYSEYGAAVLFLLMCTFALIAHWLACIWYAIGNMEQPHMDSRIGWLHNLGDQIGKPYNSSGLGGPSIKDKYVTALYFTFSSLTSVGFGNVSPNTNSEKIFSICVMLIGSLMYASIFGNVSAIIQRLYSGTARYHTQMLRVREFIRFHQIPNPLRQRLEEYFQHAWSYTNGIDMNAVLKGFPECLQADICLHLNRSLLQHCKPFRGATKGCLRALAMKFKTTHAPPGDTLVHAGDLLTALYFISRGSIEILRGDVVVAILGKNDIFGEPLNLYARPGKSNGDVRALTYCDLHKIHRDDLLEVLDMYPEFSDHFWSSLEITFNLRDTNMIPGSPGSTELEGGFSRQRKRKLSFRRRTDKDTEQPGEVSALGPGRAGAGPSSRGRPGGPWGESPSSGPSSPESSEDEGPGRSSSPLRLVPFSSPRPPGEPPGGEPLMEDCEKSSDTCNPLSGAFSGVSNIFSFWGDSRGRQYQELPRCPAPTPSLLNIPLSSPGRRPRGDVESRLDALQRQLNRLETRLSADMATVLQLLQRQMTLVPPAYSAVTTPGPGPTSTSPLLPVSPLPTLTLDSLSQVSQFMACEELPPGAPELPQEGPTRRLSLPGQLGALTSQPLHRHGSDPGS
Glutaminase kidney isoform, mitochondrial (Homo sapiens), sequence (O94925 whole entry, looked up, canonical isoform): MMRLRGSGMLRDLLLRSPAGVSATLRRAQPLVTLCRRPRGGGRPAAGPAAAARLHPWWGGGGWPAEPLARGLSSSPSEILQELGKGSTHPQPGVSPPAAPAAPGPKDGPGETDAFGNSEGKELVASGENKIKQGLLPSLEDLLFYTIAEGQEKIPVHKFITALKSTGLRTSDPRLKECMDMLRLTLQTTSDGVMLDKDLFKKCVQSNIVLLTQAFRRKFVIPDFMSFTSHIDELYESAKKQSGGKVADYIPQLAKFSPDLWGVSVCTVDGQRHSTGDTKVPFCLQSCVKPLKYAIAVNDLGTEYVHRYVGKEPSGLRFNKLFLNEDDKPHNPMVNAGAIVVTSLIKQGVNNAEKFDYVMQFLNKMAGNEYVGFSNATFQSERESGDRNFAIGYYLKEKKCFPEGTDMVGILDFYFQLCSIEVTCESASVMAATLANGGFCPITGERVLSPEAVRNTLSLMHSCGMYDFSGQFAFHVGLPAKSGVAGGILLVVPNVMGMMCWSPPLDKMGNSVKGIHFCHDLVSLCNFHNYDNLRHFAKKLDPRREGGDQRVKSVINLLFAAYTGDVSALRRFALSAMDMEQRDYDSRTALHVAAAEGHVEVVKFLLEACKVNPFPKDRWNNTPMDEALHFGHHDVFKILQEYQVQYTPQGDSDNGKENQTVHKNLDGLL
Glucagon-like peptide 1 receptor (Homo sapiens), sequence (P43220 whole entry, looked up): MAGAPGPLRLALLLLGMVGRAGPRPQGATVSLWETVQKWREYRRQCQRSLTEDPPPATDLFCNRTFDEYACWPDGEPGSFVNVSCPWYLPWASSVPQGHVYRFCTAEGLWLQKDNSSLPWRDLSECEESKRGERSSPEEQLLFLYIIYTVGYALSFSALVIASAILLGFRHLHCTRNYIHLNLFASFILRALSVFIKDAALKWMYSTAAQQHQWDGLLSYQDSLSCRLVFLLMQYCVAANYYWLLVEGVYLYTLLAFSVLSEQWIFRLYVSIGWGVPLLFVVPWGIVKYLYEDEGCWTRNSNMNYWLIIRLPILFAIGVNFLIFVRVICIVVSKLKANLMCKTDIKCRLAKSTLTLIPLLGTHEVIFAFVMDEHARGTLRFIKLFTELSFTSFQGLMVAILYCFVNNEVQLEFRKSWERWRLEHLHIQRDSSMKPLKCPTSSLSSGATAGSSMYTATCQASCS

With `N[C@@H](Cc1ccc(O)c(I)c1)C(=O)O`, the Potency entry in experiment [1], in experiment [2], in experiment [3], in experiment [4] and in experiment [5] was “inactive” throughout.

With `CCCCOC(=O)NS(=O)(=O)c1sc(CC(C)C)cc1-c1ccc(Cn2c(CC)nc3c(C)cc(C)nc32)cc1`, the Potency in experiment [1] is 14100 nM (active). Moreover, the Potency entry in experiment [2], in experiment [3], in experiment [6] and in experiment [5] was “inactive” in each case.

`CN(C)S(=O)(=O)c1ccc2c(c1)/C(=C/c1cc3c([nH]1)CCCC3)C(=O)N2`: in experiment [1], the Potency is 7940 nM (active). The Potency result in experiment [2], in experiment [3], in experiment [4] and in experiment [5] was “inactive” each time.

`CC(C)C[C@H](NC(=O)[C@H](O)[C@H](N)Cc1ccccc1)C(=O)O`: the Potency result in experiment [1], in experiment [2], in experiment [6], in experiment [4] and in experiment [5] was “inactive” each time.

As to `Cc1nc(N=Nc2ccc(C(=O)O)cc2)c(COP(=O)(O)O)c(C=O)c1O`, the Potency entry in experiment [1], in experiment [2], in experiment [4] and in experiment [5] was “inactive” each time.

For the compound `NCCS(=O)O`, the Potency result in experiment [1], in experiment [2], in experiment [4] and in experiment [5] was “inactive” throughout.

For the compound `CCCCCCC/C=C\CCCCCCCCC(=O)O`, the Potency result in experiment [1], in experiment [2], in experiment [6], in experiment [4] and in experiment [5] was “inactive” each time.

As to `CC(N)=NCCCC[C@@H](N)C(=O)O`, the Potency entry in experiment [1], in experiment [2], in experiment [3], in experiment [4] and in experiment [5] was “inactive” each time.

On to `NCC(O)c1ccc(O)c(O)c1` (stereo not drawn), for which the Potency entry in experiment [1], in experiment [2] and in experiment [3] was “inactive” in each case. Moreover, the Potency in experiment [5] was 1160 nM (active).

Consider `C#CCn1c(=O)c2c(ncn2C)n(C)c1=O`, for which the Potency result in experiment [1], in experiment [2], in experiment [6], in experiment [4] and in experiment [5] was “inactive” in each case.

Regarding `NCCCCN`, the Potency result in experiment [1], in experiment [2], in experiment [3], in experiment [4] and in experiment [5] was “inactive” in each case.

In the case of `C[C@H](NC(=O)/C(C#N)=C/c1ccc(O)c(O)c1)c1ccccc1`, the Potency entry in experiment [1], in experiment [3], in experiment [4] and in experiment [5] was “inactive” each time. Moreover, the Potency in experiment [2] is 794 nM (active).

Consider `CCn1c(=O)[nH]c2cc(Cl)c(Cl)cc21`, for which the Potency entry in experiment [1], in experiment [2], in experiment [3], in experiment [4] and in experiment [5] was “inactive” throughout.

As for `COC(=O)C1=C(C)NC(C)=C([N+](=O)[O-])C1c1ccccc1C(F)(F)F` (stereo not drawn), the Potency result in experiment [1], in experiment [2], in experiment [3], in experiment [4] and in experiment [5] was “inactive” each time.

As for `O=C1C2C=CC=CC2=NC(=S)N1CCN1CCC(=C(c2ccc(F)cc2)c2ccc(F)cc2)CC1` (stereo not drawn), in experiment [1], the Potency is 316 nM (active). Also, the Potency entry in experiment [2], in experiment [6], in experiment [4] and in experiment [5] was “inactive” each time.

`CNC(=O)c1cc2c(cn1)[nH]c1ccccc12`: the Potency result in experiment [1], in experiment [2], in experiment [6], in experiment [4] and in experiment [5] was “inactive” each time.

As to `O=c1ccn([C@@H]2O[C@H](COP(=O)(O)OP(=O)(O)O)[C@@H](O)[C@H]2O)c(=O)[nH]1`, the Potency entry in experiment [1], in experiment [2], in experiment [3], in experiment [4] and in experiment [5] was “inactive” throughout.

With `CNc1cc(NS(=O)(=O)c2ccc(N)cc2)nc(NC)n1`, the Potency result in experiment [1], in experiment [2], in experiment [6], in experiment [4] and in experiment [5] was “inactive” in each case.

For `N#Cc1cc2nc(O)c(O)nc2cc1[N+](=O)[O-]`, the Potency entry in experiment [1], in experiment [2], in experiment [3], in experiment [4] and in experiment [5] was “inactive” throughout.

`N#CC(=C(\N)Sc1ccccc1N)/C(C#N)=C(/N)Sc1ccccc1N`: the Potency entry in experiment [1] and in experiment [6] was “inactive” in each case. The Potency in experiment [2] is 12600 nM (active).

On to `CN1CCN(c2nc3cc(C(F)(F)F)ccc3n3cccc23)CC1`, for which the Potency in experiment [1] is 3980 nM (active). Besides, the Potency entry in experiment [2], in experiment [6], in experiment [4] and in experiment [5] was “inactive” in each case.

On to `COc1ccc2c(c1)CCC1C2CC[C@@]2(C)C1CC[C@@H]2NCCCCCCN1C(=O)C=CC1=O` (stereo partly drawn), for which the Potency entry in experiment [1], in experiment [2], in experiment [3] and in experiment [5] was “inactive” in each case.

For the compound `CC(N)(Cc1ccc(O)cc1)C(=O)O` (stereo not drawn), the Potency result in experiment [1], in experiment [2], in experiment [3] and in experiment [5] was “inactive” throughout.

On to `CC#CCOC(=O)c1c(C)nc2sc3c(c2c1N)CCC(O)C3` (stereo not drawn), for which the Potency entry in experiment [1], in experiment [2], in experiment [6], in experiment [4] and in experiment [5] was “inactive” in each case.

On to `O=C(O)Cc1c[nH]c2ccc(O)cc12`, for which the Potency entry in experiment [1], in experiment [6], in experiment [4] and in experiment [5] was “inactive” in each case. The Potency in experiment [2] was 1580 nM (active).

As to `NC(N)=NC(N)=Nc1ccccc1`, the Potency result in experiment [1], in experiment [2], in experiment [3], in experiment [6] and in experiment [5] was “inactive” in each case.

Take `C=CC[C@H](N)C(=O)O`: the Potency result in experiment [1], in experiment [2], in experiment [3], in experiment [4] and in experiment [5] was “inactive” throughout.

`O=c1[nH]c2ccccc2c2ccccc12`: the Potency entry in experiment [1], in experiment [2], in experiment [6], in experiment [4] and in experiment [5] was “inactive” in each case.

For the compound `CC[N+](CC)(CC)CC(=O)Nc1c(C)cccc1C`, the Potency entry in experiment [1], in experiment [2], in experiment [3], in experiment [4] and in experiment [5] was “inactive” in each case.
